Most compounds without a hit are left out; they make up all but 3.6% or so of the library.
MITF act: MITF TRPM1 promoter activation in melanoma cells | activation, % at 12.5 µM | AID 588334 | 300,000 tested, 0.75% active | SK-MEL-5 TRPM1-promoter luciferase, 24 h; % of positive control, neutral wells = 0;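 active = mean activation of at least 80% with every replicate also reaching 80%; inconclusive = mean reaches 80% but some replicate falls short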;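 note: 0% = neutral control wells and 100% = parthenolide positive control wells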
PHOSPHO1 inh: blocks human PHOSPHO1 phosphatase activity; Q8TCT1; inhibition, % at 13.3 µM; recombinant PHOSPHO1, absorbance phosphatase assay; AID 1565; 290,000 tested, 1.1% active; in the data active = inhibition above about 60%
Target sequence (Q8TCT1 whole entry, looked up): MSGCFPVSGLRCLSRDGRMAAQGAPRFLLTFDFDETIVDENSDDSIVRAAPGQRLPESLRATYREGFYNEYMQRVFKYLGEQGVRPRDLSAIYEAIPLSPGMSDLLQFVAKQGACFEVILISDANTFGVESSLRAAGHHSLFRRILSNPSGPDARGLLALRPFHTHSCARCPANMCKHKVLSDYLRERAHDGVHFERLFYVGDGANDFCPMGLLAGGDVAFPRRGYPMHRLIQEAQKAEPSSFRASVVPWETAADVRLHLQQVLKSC
A3G deaminase: APOBEC3G (human) deaminase inhibition | Q9HC16 | recombinant A3G, ssDNA deamination FAM/TAMRA fluorescence | inhibition, % at 20 µM | 330,000 tested, 0.28% active | AID 493012;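 active = inhibition of at least 40% at 20 µM, with no more than 30% in the related APOBEC3A deaminase screen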;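 note: plate controls were DMSO wells with A3G for no effect and wells lacking A3G enzyme for full effect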
Target sequence (Q9HC16 whole entry, looked up): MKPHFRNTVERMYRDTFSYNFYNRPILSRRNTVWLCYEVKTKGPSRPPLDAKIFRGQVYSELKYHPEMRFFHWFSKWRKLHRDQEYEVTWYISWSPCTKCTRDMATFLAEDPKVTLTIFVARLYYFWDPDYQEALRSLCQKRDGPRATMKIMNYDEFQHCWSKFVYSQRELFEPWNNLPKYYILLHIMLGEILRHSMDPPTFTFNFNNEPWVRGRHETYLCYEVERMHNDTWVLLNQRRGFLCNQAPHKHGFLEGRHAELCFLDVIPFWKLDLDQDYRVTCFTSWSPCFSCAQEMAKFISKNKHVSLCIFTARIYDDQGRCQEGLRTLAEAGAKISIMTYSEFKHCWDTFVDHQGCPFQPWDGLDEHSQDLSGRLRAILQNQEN
A3A deaminase: human APOBEC3A DNA deaminase inhibition; recombinant A3A, FAM/TAMRA ssDNA deamination fluorescence; inhibition, % at 20 µM; P31941; 330,000 tested, 0.41% active; AID 493011;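 active = at least 40% inhibition at 20 µM here, with at most 30% in a related deaminase screen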;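 note: plate controls were A3A with DMSO for no effect and wells lacking A3A enzyme for full effect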
Wnt act: Wnt/beta-catenin pathway activation; Wnt/beta-catenin reporter cell assay, activator, plate reader; activation, % at 9.35 µM; 300,000 tested, 1.2% active; in the data active = activation above about 30%, passing the limit was not always enough; inconclusive = no clear call, values can overlap the other calls;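 note: 0% = neutral control wells and 100% = positive control wells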
esBAF inh: inhibitors of esBAF chromatin remodeling in mouse ES cells; Bmi1-luciferase knock-in reporter, 24 h; 100% = twice the neutral-well signal; reporter increase, % at 12.5 µM; 350,000 tested, 2% active; in the data active = activation above about 40%; inconclusive = no clear call, values can overlap the other calls;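 note: 0% = median of the plate's neutral control wells and 100% = double that signal; a rise in the Bmi1 reporter signal indicates esBAF inhibition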
An asterisk follows results filed as active; u = inconclusive; x = no result shown.

SMILES	MITF act	PHOSPHO1 inh	A3G deaminase	A3A deaminase	Wnt act	esBAF inh
Cc1cc(Cn2nc(-c3ccccc3)cc2C(=O)NCc2cccs2)on1	14	x	-4	-3	1	6
C[C@H]1CN([C@@H](C)CO)C(=O)Cc2cc(NC(=O)C3CCCCC3)ccc2O[C@@H]1CN(C)S(=O)(=O)c1ccc(Cl)cc1	x	x	x	x	x	4
Cc1cc(C(=O)Nc2ccc3c(c2)CCC3)ccc1[N+](=O)[O-]	x	x	4	-1	51*	x
CN(C)C(=O)C[C@@H]1C=C[C@H](NC(=O)Nc2cccc(F)c2)[C@@H](CO)O1	x	x	x	x	x	-15
CN1CCN(C(=O)C2CCCN(S(=O)(=O)c3ccc(Cl)cc3)C2)CC1 (stereo unspecified)	7	65*	-7	-2	-2	-1
CC(=O)Nc1ccc(N/C=C(\C=O)c2nc3ccccc3o2)cc1	-25	32	-7	-2	-3	4
CN1CCN(c2ccc(NC(=O)c3ccccc3Br)cc2)CC1	64	-2	-7	-4	x	x
Cc1ccc(-c2ccc([C@@H]3[C@@H](CO)N4CCCCN(S(=O)(=O)c5ccccc5C)C[C@@H]34)cc2)cc1	x	x	x	x	x	5
COc1cccc(-c2nc(-c3ccccn3)no2)c1OC	84*	-3	-5	-1	60*	43*
CCOC(=O)c1c(NC(=O)c2cc(C)oc2C)sc(C(=O)Nc2ccc(Cl)cc2)c1C	75	-36	-2	0	42*	u
CN(C)C(=O)c1ccc(-c2ccc3c(c2)[C@@H]2[C@@H](CCN2C(=O)C2CC2)[C@H](CO)N3C)cc1	x	x	x	x	x	-16
C/C=C/c1ccc2c(c1)O[C@H](CN(C)C(=O)c1cnccn1)[C@@H](C)CN([C@@H](C)CO)S2(=O)=O	x	x	x	x	x	3
O=C(CNC(=O)c1cccs1)Nc1ccc2c(c1)OCCO2	47	x	-6	2	31*	-7
CCCN1C[C@@H](C)[C@@H](OC)CN(C)C(=O)c2cc(NC(=O)C3CCOCC3)ccc2OC[C@H]1C	x	x	x	x	x	-2
COc1ccc(OC)c(S(=O)(=O)N2Cc3ccccc3CC2C(=O)Nc2nccs2)c1 (stereo unspecified)	40	-42	4	-3	x	51*
O=C(Nc1ccc(F)cc1)N1C[C@H]2[C@@H](c3ccccc31)[C@H](CO)N2C(=O)Cc1cccnc1	x	x	x	x	x	5
CCCNC(=O)N(C)C[C@@H]1Oc2cc(-c3ccncc3)ccc2S(=O)(=O)N([C@H](C)CO)C[C@H]1C	x	x	x	x	x	-4
Cc1ccc(-c2nc3cnccn3c2Nc2ccccc2)o1	x	-4	19	-6	6	44*
CCCc1ccc(OCc2ccc(C(=O)OC)o2)c(OC)c1	34	38	1	2	19	43*
S=c1[nH]nc(C2CCCCC2)n1/N=C/c1ccco1	-2	32	33	-6	x	x
Fc1cccc(Cl)c1/C=N/Nc1ccccn1	35	42	-10	-1	17	56*
COC(=O)c1c(-c2ccc(OC)cc2)sc2ccccc12	x	x	3	4	x	x
COc1ccccc1C(=O)Nc1cc2ccccc2oc1=O	10	16	-7	-2	x	10
S=c1[nH]nc(CCc2ccc(Cl)cc2)o1	-5	21	1	-2	x	0
Cn1c(NCc2cccs2)nc2ccccc21	32	6	-3	-1	x	50*
SMILES	MITF act	PHOSPHO1 inh	A3G deaminase	A3A deaminase	Wnt act	esBAF inh
CN(C)C(=O)C[C@@H]1CC[C@H]2[C@@H](COC[C@@H](O)CN2C(=O)C2CCCC2)O1	x	x	x	x	x	-3
c1ccc(Sc2cnc3ccccc3n2)cc1	70	-12	-5	-2	x	x
Cc1noc(C)c1NC(=O)Nc1cccc2c1O[C@H](CN(C)S(=O)(=O)c1ccccc1)[C@H](C)CN([C@H](C)CO)C2=O	x	x	x	x	x	4
Cc1cc(OCc2nc3ccccc3s2)ccc1N	x	20	-1	-6	41*	4
COc1ccc(Nc2oc(COc3ccc(Cl)cc3)nc2C#N)cc1	-27	-7	-1	4	-6	x
O=C(Nc1ccc(Cl)cc1Cl)c1csc(-c2cccnc2)n1	27	8	-10	-4	-1	64*
CN1CCC[C@H]1CCNc1ccc2c(=O)c3ccccc3n(C)c2c1	57	x	x	x	17	64*
COCCNC(=O)C[C@@H]1C[C@H]2c3cc(NC(=O)c4cccnc4)ccc3O[C@H]2[C@@H](CO)O1	x	x	x	x	x	0
C/C=C/c1ccc2c(c1)O[C@H](CN(C)C(=O)c1ccccc1)[C@H](C)CN([C@H](C)CO)S2(=O)=O	x	x	x	x	x	11
c1csc(-c2cn3ccc4ccccc4c3n2)c1	17	45	-4	2	23	72*
N#Cc1c(-c2cccnc2)c2c([nH]c1=O)-c1ccccc1OC2	x	16	-11	-4	44*	3
COc1cccc(/C=N/NC(=O)c2cnn(-c3ccccc3)c2N)c1	50	36	-9	-3	8	60*
CCc1ccc(OCC(=O)N2CCc3ccccc32)cc1	61	-4	-2	0	28	47*
O=c1[nH]c2ccccc2cc1-c1nnn(-c2ccc(F)cc2)n1	76	35	-11	-2	u	79*
O=C(N/N=C/c1cccc([N+](=O)[O-])c1)c1ccc2c(c1)OCCO2	x	23	-5	-4	40*	44*
COc1cccc(CNC(=O)C[C@@H]2CC[C@H]3[C@@H](COc4ccc(NS(=O)(=O)c5ccccc5F)cc4C(=O)N3C)O2)c1	x	x	x	x	x	3
O=c1cc(CO)oc2ccccc12	-3	x	-8	-1	2	-3
COc1cc(SC)ccc1C(=O)NC1CCCCC1	27	14	-2	1	11	54*
COc1cnn(-c2ccccc2)c(=O)c1OC	x	28	-2	1	50*	x
Cc1ccc(S(=O)(=O)Nc2ccc3c(c2)C(=O)N([C@@H](C)CO)C[C@H](C)[C@@H](CN(C)Cc2ccc4c(c2)OCO4)OCCCC[C@@H](C)O3)cc1	x	x	x	x	x	1
C[C@@H]1CN([C@H](C)CO)C(=O)c2cc(NC(=O)Nc3ccc4c(c3)OCO4)ccc2O[C@H]1CN(C)Cc1ccc(C(=O)O)cc1	x	x	x	x	x	1
CC=Cc1ccc2n(c1=O)C[C@@H]1[C@@H](CO)[C@H](C(=O)NCC)[C@H]2N1CC1CCOCC1 (mixture of isomers)	x	x	x	x	x	-1
COc1ccc(-c2csc(N(CC3CCCO3)C(=O)c3ccc(C)cc3)n2)cc1 (stereo unspecified)	x	6	-6	-3	38*	-34
CCOC(=O)c1sc(NC(=O)c2ccc(Br)o2)cc1C	94*	-9	-6	-3	x	91*
O=c1oc2c(O)cccc2cc1-c1nc2ccccc2[nH]1	45	15	-50	-16	36*	0
Nc1c(-c2ccc(Cl)cc2)cnc2c(-c3ccccc3)cnn12	75	15	-5	0	36*	25
Cn1ccnc1SCC(=O)c1cccc(C(F)(F)F)c1	89*	15	-9	-6	24	33
Cc1ccc(C(=O)c2cncc(Br)c2)cc1	46	-18	1	0	-5	24

High-throughput results: PubChem, several laboratories
